In PubChem BioAssay AID488890 (Southern Research Specialized Biocontainment Screening …, 2010):
Among all 320,000 compounds or so, about 1,300 (0.41%) were called active. About 3% were inconclusive and are not listed. No rule for the calls is given here. A selection follows. Entries with a potency or affinity are not part of this list.

Assay: growth inhibition of non-replicating M. tuberculosis (AID 488890);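 also: plate controls were DMSO cells for no effect and high antibiotic wells for full effect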
Settings: Mycobacterium tuberculosis non-replicating, at 25 µM, stronger effect = higher value
Work on `C=CCOC(=O)c1cn(CC)c2nc(C)ccc2c1=O` yielded an inhibition of -10.5%.
For `CCOC(=O)C1(Cc2cccc(Cl)c2)CCCN(C(=O)c2ccoc2C)C1` (stereo not given), the inhibition was 33.8%.
With `CCOC(=O)NC(CC(=O)O)c1ccc(OC)cc1` (stereo not given) the inhibition was -4.02%.
`CCn1c(C)nc2cc(C(=O)N/N=C/c3ccc(N4CCOCC4)cc3)ccc21` showed an inhibition of 33%.
In the case of `CN1CCN(C2Cc3ccccc3Sc3ccc(Cl)cc32)CC1` (stereo not given), the inhibition is reported as 76.8%.
`c1ccc2c(c1)CC(N1CCCCC1)c1ccccc1S2` (stereo not given) gave an inhibition of 72.9%.
`CCOC(=O)C1(Cc2ccc(OC)cc2)CCN(C(=O)c2cncs2)CC1` showed an inhibition of -27.1%.
In the case of `CCOC(=O)c1ccc(NC(=O)NCc2ccncc2)cc1`, the inhibition is reported as 15.4%.
With `CCc1ccc(N2C(=O)c3cc(N4CCOCC4)c([N+](=O)[O-])cc3C2=O)cc1` the inhibition was 1.14%.
With `O=[N+]([O-])c1ccc(CSc2nnc3ccccn23)cc1` the inhibition was 1.79%.
With `CCc1ccc(NC(=O)CCCn2nc(CC)n3c(cc4occc43)c2=O)cc1` the inhibition was 21.1%.
`CSc1ccc(CCNC(=O)CCc2nnc3ccc(N4CCC5(CC4)OCCO5)nn23)cc1` showed an inhibition of 11.6%.
Compound `Cc1nc2ccc([N+](=O)[O-])cc2c(=O)n1Cc1ccc(Cl)cc1` has an inhibition of -5.97%.
`Cc1nc2ccc([N+](=O)[O-])cc2c(=O)n1Cc1ccc(Br)cc1` gave an inhibition of -9.44%.
With `O=c1c2ccccc2nc(-c2ccc([N+](=O)[O-])cc2)n1-c1ccccc1` the inhibition was -1.75%.
`Cc1nc2ccc(Cl)cc2c(=O)n1-c1ccc([N+](=O)[O-])cc1` showed an inhibition of 36.5%.
With `Cc1ccc(-c2nc3ccc(Cl)cc3c(=O)n2O)cc1` the inhibition was 69.6%.
For `COc1ccccc1-c1nc2ccc(Cl)cc2c(=O)n1O`, the inhibition was 11.4%.
`Nn1c(-c2ccccc2)nc2cc(Cl)ccc2c1=O` showed an inhibition of -0.74%.
For `O=C(Nn1c(-c2ccc(Br)cc2)nc2ccccc2c1=O)c1ccc([N+](=O)[O-])cc1`, the inhibition was 20.4%.
For `CCCNC(=O)c1ccc(Cn2c(=S)[nH]c3c([nH]c4ccc(OC)cc43)c2=O)cc1`, the inhibition was -43.9%.
For `CC1Cc2cc(S(=O)(=O)N3CCN(c4ccccc4F)CC3)ccc2N1C(=O)C1CC1` (stereo not given), the inhibition was 31.8%.
In the case of `CC1Sc2ccc(S(=O)(=O)CCC(=O)N3CCN(c4ccccc4)CC3)cc2NC1=O` (stereo not given), the inhibition is reported as 12.1%.
Compound `COC(=O)C1=C(C)NC(=O)CC1c1cc2c(cc1Br)OCO2` (stereo not given) has an inhibition of -0.49%.
Compound `Cc1ccccc1C(=O)N1CCN(c2ncccn2)CC1` has an inhibition of -10.1%.
Work on `CCOC(=O)c1ccc(S(=O)(=O)NC2CC2)cc1` yielded an inhibition of 0.31%.
Work on `COc1ccc(COC(=O)CN2C(=O)NC3(CC(C)CC(C)(C)C3)C2=O)cc1F` (stereo not given) yielded an inhibition of 7.47%.
`CC(C)C[C@H](NC(=O)c1nc[nH]c1C(=O)NCCCCCN)C(=O)OCc1ccccc1` gave an inhibition of 18.5%.
`CCN(CC(=O)Nc1ccc(OC)cc1)C(=O)c1cc2c(s1)CCCCC2` gave an inhibition of 12.4%.
Work on `CSc1nnc(SCC(=O)Nc2ccc3[nH]c(=O)[nH]c3c2)s1` yielded an inhibition of -17%.
`COc1ccccc1NC(=O)CN1C(=O)COc2ccc(S(=O)(=O)N3CCC(C)CC3)cc21` showed an inhibition of 9.4%.
For `O=S(=O)(c1cccc2nsnc12)N1CCc2ccccc2C1`, the inhibition was 3.1%.
With `CC1CCCN(CCOCCSc2ccccc2)C1` (stereo not given) the inhibition was 13.4%.
`Clc1ccc(SCCCN2CCCCC2)cc1` gave an inhibition of 5.39%.
For `COc1ccc(S(=O)(=O)N2CCCC(C(=O)NC3CCCCC3)C2)cc1` (stereo not given), the inhibition was -6.21%.
`COC(=O)CN(C#N)c1nc(OC)nc(N(C)C)n1` gave an inhibition of 2.2%.
`CCOC(=O)CN(C#N)c1nc(C)cc(C)n1` gave an inhibition of 1.75%.
In the case of `CCOc1ccccc1OCC(=O)Nc1nc2ccccc2[nH]1`, the inhibition is reported as 34.2%.
With `CN(c1cccc(Cl)c1)S(=O)(=O)c1cccc(C(=O)Nc2nc3ccccc3[nH]2)c1` the inhibition was 7.4%.
With `COc1ccc(Cl)cc1C(=O)Nc1nc2ccccc2[nH]1` the inhibition was 62.4%.
Compound `O=C(COc1ccccc1)Nc1nc2ccccc2[nH]1` has an inhibition of 75.5%.
Work on `CCOc1ccccc1OCCCC(=O)Nc1nc2ccccc2[nH]1` yielded an inhibition of 12.7%.
For `COc1ccc(C(=O)Nc2nc3ccccc3[nH]2)cc1OC`, the inhibition was 22.2%.
With `O=C(COc1ccccc1C(=O)O)Nc1cccc2ccccc12` the inhibition was 15.8%.
For `O=C(COc1cccc2ccccc12)Nc1cc(Cl)ccc1C(=O)O`, the inhibition was 69.4%.
For `CCN(CC)S(=O)(=O)c1ccc(NC(=O)c2cccs2)cc1`, the inhibition was -5.05%.
`O=C(COc1ccccc1C(=O)Nc1ccccc1)c1ccc(F)cc1` gave an inhibition of 2.88%.
For `Cc1sc(NC(=O)C2CSC3(C)CCC(=O)N23)nc1-c1ccc(F)cc1` (stereo not given), the inhibition was 23.3%.
Work on `CNC(=O)C1CCC(=O)N1Cc1ccccc1Cl` (stereo not given) yielded an inhibition of -5.58%.
With `Cc1[nH]c2ccccc2c1CC#N` the inhibition was -7.72%.
Compound `COC(=O)CNC(=O)COC(=O)/C=C/c1cccs1` has an inhibition of -8.45%.
`COc1ccc(/C=C2\N=C(C(C)(C)C)OC2=O)c(OC)c1` gave an inhibition of 64.4%.
`CN(C)c1ccc(C=C2C(=O)OC(C)(C(C)(C)C)OC2=O)cc1` (stereo not given) showed an inhibition of -8.32%.
For `CCN(C[C@H]1N[C@@](C)(C(=O)OC)[C@H]2C(=O)N(C)C(=O)[C@@H]12)C(=O)C1CCCCC1`, the inhibition was 1.05%.
With `CS(=O)(=O)Nc1ccccc1C(=O)NC1CC2CCC1C2` (stereo not given) the inhibition was -26.9%.
`COc1ccc(NC(=O)Cn2c(=O)n(CC3CCCO3)c(=O)c3cc(OC)c(OC)cc32)cc1OC` (stereo not given) showed an inhibition of 3.8%.
For `COC(=O)c1ccccc1OCCOCCOc1cccc2cccnc12`, the inhibition was -0.9%.
`O=C1OCCC1Sc1nnc(-c2ccc3c(c2)OCO3)o1` (stereo not given) showed an inhibition of 0.17%.
Work on `O=C(c1ccc(Cl)cc1)N1CCCCC(Sc2nnc(-c3ccc4c(c3)OCO4)o2)C1=O` (stereo not given) yielded an inhibition of 17.2%.
Compound `Cc1ccc(S(=O)(=O)N(C)C)cc1-n1c(SCC(=O)Nc2ccc(F)cc2)nc2ccccc2c1=O` has an inhibition of 26.8%.
With `COC(=O)c1ccccc1OC(=O)c1cc2ccccc2oc1=O` the inhibition was 17.4%.
With `CC(=O)/C=C\c1ccccc1OC(=O)c1cc2ccccc2oc1=O` the inhibition was 18%.
In the case of `Cc1ccc(NC(=O)C2(S(=O)(=O)c3ccc(C)cc3)CC2)cc1`, the inhibition is reported as 7.01%.
With `COc1ccc(C(=O)NC(=S)NNC(=O)c2ccco2)cc1` the inhibition was 78.5%.
`CCCCOc1ccc(C(=O)NCC(=O)NNC(=O)c2ccco2)cc1` gave an inhibition of 9.92%.
With `CCCOc1ccc(C(=O)Nc2ccc(NC(=O)c3cccs3)cc2)cc1` the inhibition was -8.66%.
`CCCC(=O)Nc1ccc(C(=O)NNC(=S)NC(=O)c2cccs2)cc1` showed an inhibition of -6.93%.
Compound `c1cnc2c(OCc3cn4cccnc4n3)cccc2c1` has an inhibition of 24.9%.
Compound `CCC(C(=O)NCc1ccco1)N(C(=O)CNS(=O)(=O)c1ccccc1)C1CCCCC1` (stereo not given) has an inhibition of 18.4%.
Work on `COc1ccc(-n2c(SCC(=O)O)nnc2-c2ccc(NC(=O)c3ccccc3)cc2)cc1` yielded an inhibition of 9.48%.
